These results are taken from the supplement of paper PMC7695840.

Counter-ions that a name gives are not always drawn.

In assay [1] the test system is Staphylococcus aureus MW2 delta-mecA (mecA-). As to the kind of experiment: normalized GFP fluorescence (growth of mecA- strain) (fraction of control range); higher = more growth of mecA- strain. The note with it: compound concentration: 150 uM; cefoxitin: subinhibitory; fluorescent label: GFP. A digest of the protocol:
(§1)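 Two pre-induced S. aureus MW2 strains, one with the gene labeled by DsRed and one lacking it labeled by GFP, were mixed 1:1 in LB with a subinhibitory antibiotic dose set daily. The mix went at 5 µL/well onto 150 μM compound (1.5% DMSO) in 1536-well plates, single replicate, and grew unshaken 20 h at 37 °C, 90% humidity. DsRed (540/590) and GFP (485/520) values were scaled per plate between single-strain control medians, and plates with high untreated ratios or rows with DsRed/GFP >10 were left out.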

Assay [2] has as its system Staphylococcus aureus MW2 (mecA+). As to the kind of experiment: normalized DsRed fluorescence (growth of mecA+ strain) (fraction of control range); higher = more growth of mecA+ strain. The note with it: compound concentration: 150 uM; cefoxitin: subinhibitory; fluorescent label: DsRed. A digest of the protocol: as §1

For `CNS(=O)(=O)CCc1ccc2[nH]cc(C3CCN(C)CC3)c2c1` [Naratriptan HCl], in assay [1], the “normalized GFP fluorescence” value is 0.395. The “normalized DsRed fluorescence” value in assay [2] amounted to 0.662.

For `CC(C)Oc1ccc2c(=O)c(-c3ccccc3)coc2c1` [Ipriflavone], the “normalized GFP fluorescence” value in assay [1] stood at 0.362. Further, the “normalized DsRed fluorescence” value in assay [2] turned out to be 0.57.

On to `C#C[C@]1(O)CC[C@H]2[C@@H]3CCC4=CC(=O)CC[C@@H]4[C@H]3CC[C@@]21C` [Norethindrone (Norethisterone)], for which the “normalized GFP fluorescence” value in assay [1] was 0.268. The “normalized DsRed fluorescence” value in assay [2] was 0.621.

In the case of `CC(=O)O[C@]1(C(C)=O)CC[C@H]2[C@@H]3C[C@H](C)C4=CC(=O)CC[C@]4(C)[C@H]3CC[C@@]21C`, the “normalized GFP fluorescence” value in assay [1] is 0.145. The “normalized DsRed fluorescence” value in assay [2] amounted to 0.759.

For the compound `N[C@H]1C(O)O[C@H](CO)[C@@H](O)[C@@H]1O` (stereo partly drawn), the “normalized GFP fluorescence” value in assay [1] worked out at 0.468. Further, the “normalized DsRed fluorescence” value in assay [2] is 0.564.

`N#CC[C@H](C1CCCC1)n1cc(-c2ncnc3[nH]ccc23)cn1`: in assay [1], the “normalized GFP fluorescence” value amounted to 0.187. Besides, in assay [2], the “normalized DsRed fluorescence” value amounted to 0.956.

Turning to `C=C1CC[C@H](O)C/C1=C/C=C1\CCC[C@]2(C)[C@@H]([C@H](C)CCCC(C)(C)O)CC[C@@H]12` [Calcifediol], the “normalized GFP fluorescence” value in assay [1] is -0.0113. Moreover, the “normalized DsRed fluorescence” value in assay [2] came to 0.65.

As to `CC(C)n1c(/C=C/C(O)CC(O)CC(=O)O)c(-c2ccc(F)cc2)c2ccccc21` (stereo not drawn), the “normalized GFP fluorescence” value in assay [1] worked out at 0.0168. Further, the “normalized DsRed fluorescence” value in assay [2] is 0.369.

For `O.O.O.O.O.O.O.O.O.O.O.O.O.O.O.O.O.O.O.O.O=S(=O)([O][Al])OC[C@H]1O[C@@](COS(=O)(=O)[O][Al])(O[C@H]2O[C@H](COS(=O)(=O)[O][Al])[C@@H](OS(=O)(=O)[O][Al])[C@H](OS(=O)(=O)[O][Al])[C@H]2OS(=O)(=O)[O][Al])[C@@H](OS(=O)(=O)[O][Al])[C@@H]1OS(=O)(=O)[O][Al].[Al]`, the “normalized GFP fluorescence” value in assay [1] amounted to 0.405. The “normalized DsRed fluorescence” value in assay [2] was 0.842.

Take `NC(=O)Cc1cccc(C(=O)c2ccccc2)c1N` [Nepafenac]: in assay [1], the “normalized GFP fluorescence” value was found to be 0.747. Besides, the “normalized DsRed fluorescence” value in assay [2] was 0.818.

Regarding `CC(N/C(=N\C#N)Nc1ccncc1)C(C)(C)C` (stereo not drawn), the “normalized GFP fluorescence” value in assay [1] was determined as 0.124. For the same compound, the “normalized DsRed fluorescence” value in assay [2] is 1.44.

`CN(C)CC[C@@H](c1ccc(Cl)cc1)c1ccccn1`: the “normalized GFP fluorescence” value in assay [1] was found to be 0.307. For the same compound, the “normalized DsRed fluorescence” value in assay [2] was determined as 0.588.

Take `COc1ccc(CC2c3cc(OC)c(OC)cc3CC[N+]2(C)CCC(=O)OCCCCCOC(=O)CC[N+]2(C)CCc3cc(OC)c(OC)cc3C2Cc2ccc(OC)c(OC)c2)cc1OC` (stereo not drawn): the “normalized GFP fluorescence” value in assay [1] came to 0.325. Moreover, the “normalized DsRed fluorescence” value in assay [2] turned out to be 0.862.

Take `CC(=O)O[C@]1(C(C)=O)CC[C@H]2[C@@H]3C=C(Cl)C4=CC(=O)[C@@H]5C[C@@H]5[C@]4(C)[C@H]3CC[C@@]21C`: the “normalized GFP fluorescence” value in assay [1] was 0.239. Further, in assay [2], the “normalized DsRed fluorescence” value was 0.593.

For `Cn1c(=O)c2nc[nH]c2n(C)c1=O`, the “normalized GFP fluorescence” value in assay [1] stood at 0.449. The “normalized DsRed fluorescence” value in assay [2] was found to be 0.42.

With `CC(=O)OCC(=O)NCCCOc1cccc(CN2CCCCC2)c1` [Roxatidine acetate HCl], in assay [1], the “normalized GFP fluorescence” value stood at 0.438. Moreover, the “normalized DsRed fluorescence” value in assay [2] was 0.76.

On to `C[C@]12CC[C@@H]3c4ccc(O)cc4CC[C@H]3[C@@H]1C[C@@H](O)[C@@H]2O`, for which the “normalized GFP fluorescence” value in assay [1] worked out at 0.63. In assay [2], the “normalized DsRed fluorescence” value came to 0.459.

For the compound `CCN1CCC[C@H]1CNC(=O)c1cc(S(N)(=O)=O)ccc1OC` [Levosulpiride (Levogastrol)], in assay [1], the “normalized GFP fluorescence” value turned out to be 0.447. In addition, the “normalized DsRed fluorescence” value in assay [2] came out at 0.695.

Take `CC(=O)[C@H]1CC[C@H]2[C@@H]3CCC4=CC(=O)CC[C@]4(C)[C@H]3CC[C@]12C`: the “normalized GFP fluorescence” value in assay [1] was found to be 0.278. Moreover, the “normalized DsRed fluorescence” value in assay [2] is 0.415.

As to `CC1(C)NC(=O)N(c2ccc([N+](=O)[O-])c(C(F)(F)F)c2)C1=O`, the “normalized GFP fluorescence” value in assay [1] was 0.333. The “normalized DsRed fluorescence” value in assay [2] is 0.86.

Regarding `CN1C(CCl)Nc2cc(Cl)c(S(N)(=O)=O)cc2S1(=O)=O` (stereo not drawn) [Methyclothiazide], the “normalized GFP fluorescence” value in assay [1] came to 0.383. Besides, the “normalized DsRed fluorescence” value in assay [2] was found to be 0.579.

On to `CC(=O)O[C@]1(C(C)=O)CC[C@H]2[C@@H]3C=C(Cl)C4=CC(=O)CC[C@]4(C)[C@H]3CC[C@@]21C`, for which the “normalized GFP fluorescence” value in assay [1] was 0.23. Moreover, the “normalized DsRed fluorescence” value in assay [2] came to 0.594.

Turning to `Cc1cccc(Nc2ccccc2C(=O)O)c1C` [Mefenamic Acid], the “normalized GFP fluorescence” value in assay [1] is 0.0909. Moreover, the “normalized DsRed fluorescence” value in assay [2] was determined as 0.169.

With `CC(C)(C)NC[C@H](O)COc1cccc2c1CCCC2=O`, the “normalized GFP fluorescence” value in assay [1] was found to be 0.401. In assay [2], the “normalized DsRed fluorescence” value worked out at 0.5.

Turning to `OCc1cccnc1`, the “normalized GFP fluorescence” value in assay [1] came to 0.896. Further, the “normalized DsRed fluorescence” value in assay [2] is 0.471.

As to `CC[C@H](C)C(=O)O[C@H]1C[C@@H](C)C=C2C=C[C@H](C)[C@H](CC[C@@H]3C[C@@H](O)CC(=O)O3)[C@H]21`, the “normalized GFP fluorescence” value in assay [1] was 0.345. The “normalized DsRed fluorescence” value in assay [2] was 0.697.

As for `Oc1ncnc2[nH]ncc12`, the “normalized GFP fluorescence” value in assay [1] is 0.524. For the same compound, the “normalized DsRed fluorescence” value in assay [2] was determined as 0.531.

Consider `COCCCC/C(=N\OCCN)c1ccc(C(F)(F)F)cc1`, for which, in assay [1], the “normalized GFP fluorescence” value turned out to be 0.551. The “normalized DsRed fluorescence” value in assay [2] came out at 0.562.

Turning to `CC1(C)S[C@@H]2[C@H](NC(=O)[C@H](C(=O)O)c3ccsc3)C(=O)N2[C@H]1C(=O)O`, in assay [1], the “normalized GFP fluorescence” value turned out to be 0.468. Further, the “normalized DsRed fluorescence” value in assay [2] was 0.864.

Regarding `CCCNC(C)C(=O)Nc1ccccc1C` (stereo not drawn), the “normalized GFP fluorescence” value in assay [1] was 0.223. In addition, in assay [2], the “normalized DsRed fluorescence” value came out at 0.919.

As to `Cc1c(O)c(=O)ccn1C` [Deferiprone], the “normalized GFP fluorescence” value in assay [1] amounted to 0.292. Also, the “normalized DsRed fluorescence” value in assay [2] amounted to 0.96.

As for `CN1CCCN=C1/C=C/c1cccc(O)c1`, the “normalized GFP fluorescence” value in assay [1] came to 0.279. The “normalized DsRed fluorescence” value in assay [2] was 0.787.

As for `CN1CCCCC1CCN1c2ccccc2Sc2ccc([S+](C)[O-])cc21` (stereo not drawn), the “normalized GFP fluorescence” value in assay [1] worked out at 0.265. Also, the “normalized DsRed fluorescence” value in assay [2] is 1.16.

Regarding `C#C[C@]1(OC(C)=O)CC[C@H]2[C@@H]3CCC4=CC(=NO)CC[C@@H]4[C@H]3CC[C@@]21CC` (mixture of isomers), the “normalized GFP fluorescence” value in assay [1] turned out to be 0.0291. The “normalized DsRed fluorescence” value in assay [2] worked out at 0.642.
